Several values for one entry are separate records, joined by “and”; a condition that tells them apart may be missing. Identical values can stand only once. Hit rate of the full screen: of about 16,000 compounds, about 4,000 (25%) were called active. Roughly 26% stayed inconclusive and do not appear here. Calls come from the whole dose curve; as a rule, active = well fitted curve in the direction sought with a large enough effect; inconclusive = small, poorly fitted or top-dose-only effect, or effect the other way; inactive = no such curve, though single readings can be large or run the other way. Only a sample is shown.
Target: Cytochrome P450 2C9 (Homo sapiens) (UniProt P11712)
Assay: Cytochrome panel assay with activity outcomes
Details: recombinant CYP, pro-luciferin dealkylation, luminescence, p450-cyp2c9; series mostly up to 57.1 µM; activity, negative = inhibition: at the top concentration
% is set by controls: 0 for no effect and ±100 for the full control effect.

Cytochrome P450 2C9 (Homo sapiens), sequence (P11712 whole entry, looked up): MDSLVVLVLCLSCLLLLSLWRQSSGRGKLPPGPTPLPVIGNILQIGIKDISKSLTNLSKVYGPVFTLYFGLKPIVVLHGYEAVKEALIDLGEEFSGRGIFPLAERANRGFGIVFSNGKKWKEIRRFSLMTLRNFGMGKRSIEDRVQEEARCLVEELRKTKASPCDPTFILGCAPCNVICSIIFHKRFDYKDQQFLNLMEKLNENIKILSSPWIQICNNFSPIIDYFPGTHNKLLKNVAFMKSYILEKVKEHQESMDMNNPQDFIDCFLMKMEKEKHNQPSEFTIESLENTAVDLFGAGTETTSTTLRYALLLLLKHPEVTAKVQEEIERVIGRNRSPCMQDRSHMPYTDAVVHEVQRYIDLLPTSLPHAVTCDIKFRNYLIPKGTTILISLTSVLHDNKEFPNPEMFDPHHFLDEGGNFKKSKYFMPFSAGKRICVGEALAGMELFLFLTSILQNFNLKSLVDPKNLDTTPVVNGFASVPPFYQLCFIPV

activity, negative = inhibition, inactive:
O=C(O)c1nn(-c2ccccc2-c2n[nH]c(=O)[nH]c2=O)c(=O)[nH]c1=O -7.45% [at 11.4 µM]
CN(C)C(=O)c1ccc(-c2ccc3ncnc(NCCN4CCOCC4)c3c2)cc1 1.81% [at 2.29 µM]
CCS(=O)(=O)N1CCCC(C(=O)NCCCOC(C)C)C1 (stereo unspecified) -14.2%
CO/N=C\[C@@H](OC)[C@H](C)/C=C\CC(=O)OC -2.61% [at 11.4 µM]
O=C(NCCCN1CCN(Cc2ccccc2)CC1)C1CCN(S(=O)(=O)N2CCCC2)CC1 -14.5%
CCCCCCCCN1C(=O)N(C)C(N(O)C(=O)NC)C1(C)C (stereo unspecified) 5.52%
Cc1c(NC(=O)NC(C)N2C(=O)C3C4C=CC(C4)C3C2=O)c(=O)n(-c2ccccc2)n1C (stereo unspecified) -13.6%
CN1CCN(NC(=O)c2ccccc2F)CC1 -0.803%
c1cncc(CNCc2cccnc2)c1 16% [at 11.4 µM]
Cc1ccccc1NC(=O)CN1CCC(n2nnc3ccccc32)CC1 -20.6%
CC(C)=CCC/C(C)=C/CO/N=C1/C[C@@H](O)[C@@H](O)[C@@H]2[C@@H]3C(=O)N(Cc4ccccc4)C(=O)[C@H]3CC[C@@H]12 24.4% [at 11.4 µM]
COC(=O)N1CCC2(CC1)CN(c1ccccc1)C2 -14%
Cc1ccc(CS(=O)(=O)CCC(=O)NCCCN2CCCC2)cc1 -9.15%
Nc1ccc(S(=O)(=O)NCCS(=O)(=O)O)cc1 9.74% [at 11.4 µM]
NNC(=O)[C@@H](O)[C@H](O)[C@H](O)CO -4.21% [at 11.4 µM]
COc1ccccc1CNc1ncncc1-c1cccnc1 -1.61% [at 2.29 µM]
COc1ccccc1CN1CC[C@@]2(CCCN(C(=O)c3ccco3)C2)C1 5.94%
Cc1[nH]c(N)nc(=S)c1CCCNc1ccccc1 -9.42% [at 11.4 µM]
O=C1c2ccccc2C(=O)C1c1ccccc1 -10.8% [at 25.6 µM]
COc1ccc(C(=O)N2CCC3(CCN(C(=O)Nc4cccc(F)c4)CC3)CC2)cc1 -1.3%
COc1ccccc1-c1ccc2ncnc(NCCNC(C)=O)c2c1 -2.65% [at 2.29 µM]
CN(C)c1ncc2nc(-c3ccccc3)c(=O)n(Cc3ccc(F)cc3)c2n1 -9.82%
O=C(Nc1cccc(F)c1)N1CC[C@@]2(CCCNC2)C1 2.75%
CC[C@H]1CN(C)[C@H]2Cc3c([nH]c4ccccc34)C(=O)C[C@H]1[C@H]2C(=O)OC -5.96% [at 11.4 µM]
O=C(NCCc1ccc(Cl)cc1)c1ncn[nH]1 -28.4%
CN(C)c1ncc2nc(-c3cc(F)cc(F)c3)c(=O)n(CCc3ccccc3)c2n1 7.62%
CSc1nc2c(c(C(F)(F)F)n1)CC(C)CC2 (stereo unspecified) 14.4%
N#Cc1cccc(-c2nc3cnc(N4CCOCC4)nc3n(C[C@H]3CCCO3)c2=O)c1 8.64%
CCCCN(C(=S)Nc1ccccc1)C1CCS(=O)(=O)C1 (stereo unspecified) -5.84%
Cc1ccc(C)c(-n2c(Cc3cc(=O)[nH]c(=O)[nH]3)nnc2SCC(=O)NCC2CCCO2)c1 (stereo unspecified) -15.2%
Cc1c(OC(=O)c2ccc([N+](=O)[O-])cc2)c2c(c[n+]1C)COC(C)(C)OC2 -21.7%
Cc1nc2ncnn2c(C)c1CCC(=O)NCc1ccccc1 -18.2%
CCCCC[C@H](CC(=O)NO)C(=O)N[C@@H](C(=O)N1CCC[C@H]1CO)C(C)C 21.9%
O=C(O)/C=C\c1cnc[nH]1 3.56%
C#CCCCO/N=C1/[C@H]2O[C@@H]2[C@@H](O)[C@H]2[C@H]1CCn1c(=O)n([C@@H](CC)c3ccccc3)c(=O)n12 4.97% [at 11.4 µM]
c1ccc(CNc2ncnc3ccc(-c4cccnc4)cc23)cc1 8.31% [at 2.29 µM]
Cc1c(Nc2ncccc2C(=O)O)cccc1C(F)(F)F -20.5% [at 25.6 µM]
O=C(Nc1cccc(F)c1)N1CCCC2(CCN(C(=O)c3cc(C(F)(F)F)cc(C(F)(F)F)c3)CC2)C1 25.9%
Cc1cccc(CNc2ncncc2-c2cccc(C#N)c2)c1 -7.76% [at 2.29 µM]
CC(=O)Nc1c(I)c(C(=O)N[C@H]2[C@@H](O)[C@H](O)[C@H](CO)O[C@@H]2O)c(I)c(N(C)C(C)=O)c1I 12.3% [at 25.6 µM]
Cc1c(C=NCCOCc2ccccc2)cnn1C -83.6%
COc1ncc2nc(-c3ccccc3)c(=O)n(-c3ccccc3)c2n1 -13.9%
Cc1ccc(Cn2cnc3c(nnn3Cc3ccc(Cl)cc3)c2=O)cc1 4.68%
Cn1c(=O)c(-c2ccc(Cl)cc2)nc2cnc(Nc3ccccc3)nc21 -0.31%
CC(C)(C)Cn1nc(-c2ccc(Cl)cc2)c2c(N)ncnc21 -0.489%
O=P(O)(CCc1ccccc1)C(O)c1ccccc1 (stereo unspecified) -12.9%
N#Cc1cccc(-c2nc(Nc3ccccc3)c3ccccc3n2)c1 -3.27% [at 2.29 µM]
C=CCn1c(SCc2ccccc2)nc2scc(-c3ccc(C)o3)c2c1=O -16.8%
O=C(NNC(=O)C1CC(c2cccnc2)=NO1)Nc1cccc(F)c1 (stereo unspecified) -21.9%
CSCCC(NC=C1C(=O)OC(C)(C)OC1=O)C(=O)O (stereo unspecified) -18.8%
CCOC(=O)CCN1C(=O)[C@H]2[C@H]3[C@H](O)[C@H](O)C/C(=N/OC[C@@H](O)COCc4ccco4)[C@@H]3CC[C@@H]2C1=O -5.27% [at 11.4 µM]
O=S(=O)(O)C1CCNCC1 13.8%
COc1ccccc1CN1CCCC2(CCN(C(C)=O)CC2)C1 1.14%
Nc1nc(Cl)cc(NCCO)n1 2.74% [at 11.4 µM]
CN(C)C(=O)c1ccc(-c2cncnc2NCCN2CCOCC2)cc1 0.0156% [at 2.29 µM]
CN(N=O)C(=O)N[C@H]1[C@@H](O)[C@H](O)[C@H](CO)O[C@@H]1O 15% [at 25.6 µM]
CC[C@@H]1OC(=O)[C@H](C)[C@H](O[C@@H]2C[C@](C)(OC)[C@H](O)[C@H](C)O2)[C@H](C)[C@H](O[C@@H]2O[C@@H](C)C[C@@H](N(C)C)[C@@H]2O)[C@](C)(O)C[C@H](C)C(=NOCOCCOC)[C@H](C)[C@H](O)[C@]1(C)O -2.35% [at 25.6 µM]
COC(=O)N1CCC2(CC1)CCN(c1ncccn1)CC2 13.8%
COCC(=O)N1CCC2(CCCN(c3ncccn3)C2)CC1 3.06%
COCC(=O)N1CCC2(CC1)CCN(c1ncccn1)CC2 1.91%
COCC(=O)N1CCC2(CC1)CN(c1ccccn1)C2 3.19%

AC50, active:
CCc1cc2c(NCc3ccco3)ncnc2s1 4.47 µM
Cc1ccccc1N1CCN(C(=O)c2ccccc2NC(=O)/C=C\C(=O)O)CC1 14.1 µM
CCC1(C)Cc2c(sc3nnn(CC(=O)Nc4cccc5ccccc45)c(=O)c23)CO1 (stereo unspecified) 7.94 µM
C/C(=N/NC(=O)c1ccc(C)s1)c1cccc(NC(=O)COc2ccc(Cl)cc2C)c1 1.26 µM
O=C(Cn1cnc2ccccc21)NC(c1ccccc1)c1ccccc1 15.8 µM
CCOC(=O)c1c(NC(=O)Nc2ccccc2)sc(C)c1C 3.55 µM
CCOC(=O)c1cc2c(=O)n3ccccc3nc2n(CCCOC)c1=NC(=O)C(C)(C)C 1.58 µM
COc1ccc2nc(SCC(=O)Nc3ccc4c(c3)OCCO4)[nH]c2c1 2.24 µM
Cc1cccc2sc(NC(=O)C3c4ccccc4Oc4ccccc43)nc12 1.26 µM
CCc1nc(SCC(=O)c2ccc(Cl)s2)c2oc3ccccc3c2n1 1.12 µM
CCNc1ncc2nc(-c3ccccc3)c(=O)n(C)c2n1 12.6 µM
c1ccc(NN(Cc2cnccn2)c2ccccc2)cc1 3.16 µM
C#C[C@@]1(OC(C)=O)CC[C@@H]2[C@@H]3CCC4=C[C@@H](OC(C)=O)CC[C@H]4[C@H]3CC[C@]21C 15.8 µM
CC(C)CC(=O)N1CCN(Cc2cccc(F)c2)CC1 0.0251 µM
Cc1c(CCO)c(=O)n(-c2ccccc2)n1S(=O)(=O)c1c(Cl)cc(Cl)cc1Cl 5.01 µM
CCCCCCCCSc1nnc(CSc2nc3nc(C)cc(C)n3n2)o1 17.8 µM
CN(CC(=O)Nc1ccc(F)c(F)c1)S(=O)(=O)c1cccc2nsnc12 0.355 µM
O=C(Nc1cccc(F)c1)Nc1ccccn1 25.1 µM
c1ccc2c(CSc3nnc(-c4ccncc4)o3)cccc2c1 0.178 µM
COc1cccc(-c2noc(-c3cccnc3)n2)c1 15.8 µM
Cn1nc(C(F)(F)F)c(/C=N/OCc2c(Cl)cccc2Cl)c1Cl 1.58 µM
CCc1nnc(NS(=O)(=O)c2ccc(N=Cc3c(C)[nH]n(-c4ccc(C)cc4)c3=O)cc2)s1 8.91 µM
c1ccc(CN2c3ccccc3-c3nc4ccccc4n3C2c2ccccn2)cc1 (stereo unspecified) 7.94 µM
COc1cc(/C=C2\SC(=S)N(Nc3ccccc3)C2=O)cc(OC)c1OC 6.31 µM
Nc1ccccc1C#Cc1ccccc1 7.94 µM and 14.1 µM
COC(=O)[C@@]1(Cc2ccc(OC)cc2)[C@H]2c3cc(C(=O)N4CCCC4)n(Cc4cc(F)cc5c4OCOC5)c3C[C@H]2CN1C(=O)c1ccccc1 6.31 µM
CCC(=O)c1ccc(OCC(O)CN(CCc2ccccc2)Cc2ccccc2)cc1 (stereo unspecified) 3.16 µM
COc1ccc(-c2cc(C3CCN(c4cc(Cl)nc(N)n4)CC3)[nH]n2)cc1 14.1 µM
c1ccc(-c2ccc(C3=Nn4c(Cn5nnc6ccccc65)nnc4SC3)cc2)cc1 12.6 µM
CCCC[C@@H]1C[C@H]1C(NC(=O)c1ccco1)c1ccc(Cl)cc1 (stereo partly specified) 3.98 µM
CC(=O)c1cccc(NC(=O)/C(=C\c2ccco2)NC(=O)c2cccs2)c1 8.91 µM
CCCc1[nH]nc2c1C(c1ccncc1)C(C#N)=C(N)O2 (stereo unspecified) 2.51 µM
Cc1cccc(N(CC(=O)NC2CCCC2)C(=O)c2cc3cc4cccc(C)c4nc3s2)c1C 0.794 µM
Cc1c2cccc(Sc3ccccc3)c2c2c3c(cccc13)[S+](c1ccccc1)C2 (stereo unspecified) 2.51 µM
O=S(=O)(c1ccccc1)N1CCC2(CCN(C(c3ccccc3)c3ccccc3)CC2)CC1 0.501 µM
COCCn1c(=O)c(-c2cccs2)nc2cnc(Oc3ccccc3)nc21 3.98 µM
Fc1ccc(CSc2nnc(-c3cc4c(s3)-c3ccccc3CC4)o2)cc1 3.16 µM
COc1ccc(S(=O)(=O)N2CC3C4C=CC(C4)C3C2)cc1 (stereo unspecified) 14.1 µM
Cc1nc2nc(SCC(=O)NCc3ccco3)nn2c(C)c1Cc1c(F)cccc1Cl 0.708 µM

AC50, inactive:
CCN1CNC(=S)N(c2cc(C)ccc2C)C1

From PubChem BioAssay AID1851 (National Center for Advancing Translational Sciences (NCATS), 2009)
